Out of some 7,900 compounds screened, about 400 (5.1%) showed an effect of 50% or more. The list comes from a sample in which strong results are over-represented; it also holds similar structures and randomly drawn compounds.

The assay deals with Parkinson's disease protein 7 (PARK7/DJ1) (human, UniProt Q99497). The assay is described as follows: primary screen, percent inhibition; read as competition with a fluorescent probe by fluorescence polarization; higher = more effect of the substance. As to conditions: 100 µM. A digest of the protocol: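 Fluorescence-polarization probe displacement (JYQ-107, 20 nM final, 2 h) after 2 h preincubation of PARK7 (0.2 μM final) with each fragment at 100 μM final. Read-out ex/em 480/520 nm; remaining activity derived from FP signal loss relative to reference controls.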
Chain of Parkinson's disease protein 7 (PARK7/DJ1) (Q99497 whole entry, looked up, the tested form may be a part): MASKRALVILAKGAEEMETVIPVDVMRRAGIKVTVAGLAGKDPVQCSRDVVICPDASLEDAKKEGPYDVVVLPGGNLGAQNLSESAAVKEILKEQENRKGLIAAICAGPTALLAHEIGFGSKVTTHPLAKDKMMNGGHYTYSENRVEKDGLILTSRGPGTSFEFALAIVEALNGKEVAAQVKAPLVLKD
`Cc1cc(-n2c(C)cc(C(=O)CCl)c2C)no1`: the Inhibition % is 7.75%. The result for `CCN1CCN(c2ccc(NC(=O)CCl)cc2)CC1.Cl` reads 37.8%. On to `O=S(=O)(F)c1ccc(F)cc1`, for which the Inhibition % was 2.62%. The result for `OB(O)c1ccccc1OCC1CCOC1` (stereo not drawn) reads 5.05%; that for `Cc1ccc(C=CS(=O)(=O)Nc2ccc(C#N)cn2)cc1`, 11.1%. The figure for `C=CC(=O)N1CCC(c2ccco2)CC1` is 8.73%; for `CC1(c2ccc(S(=O)(=O)F)cc2)OCCO1` it is 6.74%; for `C=CC(=O)Nc1cccc2c1CCN(S(C)(=O)=O)C2` it is 3.82%. The result for `O=C(NCc1ccccc1)N1CCCCC1C1OCCO1` (stereo not drawn) reads 6.92%; that for `Cc1cnccc1NS(=O)(=O)c1ccc(S(=O)(=O)F)cc1`, 18.9%; that for `Cc1ccc(S(=O)(=O)N2CCCCC2C2OCCO2)cc1` (stereo not drawn), 3.92%. Take `Cc1nccn1CC1CCCN1c1ccc(C#N)nc1` (stereo not drawn): the Inhibition % amounted to 0.293%. For `Cc1cc(C(=O)CCl)c(C)n1-c1nccs1`, the Inhibition % is given as 4.37%. The figure for `CC(=O)N1CCc2sc(C(=O)CCl)cc2C1` is 73.5%; for `Cc1cc(B2OC(C)(C)C(C)(C)O2)on1` it is 27.5%. The result for `N#Cc1cc(N2CCCC2)c2ccccc2n1` reads 3.59%.

In the case of `CN(Cc1ccc(Br)cc1)C(=O)CCl`, the Inhibition % was 52.8%. The figure for `COc1ccc(S(=O)(=O)n2ccc(C)n2)cc1C` is 2.32%; for `C=CC(=O)Nc1nc2cnccn2n1` it is 23%. The result for `O=C(CCl)Nc1cc(Cl)ccc1C(=O)O` reads 47.9%. The figure for `c1cc(OCC2CO2)c2cc[nH]c2c1` (stereo not drawn) is -2.42%; for `O=C(C1CCOCC1)N1CCCC(S(=O)(=O)F)C1` (stereo not drawn) it is 8.98%; for `N#Cc1ncn(-c2ncc(C(F)(F)F)cc2Cl)n1` it is 6.83%. For the compound `O=C(CCl)c1ccc(F)cc1F`, the Inhibition % turned out to be 18.5%.

Take `C=CC(=O)N1CC(Cc2cccs2)C1`: the Inhibition % was determined as 12.5%. Take `COc1ccc(C=C(C#N)C(N)=O)c(Cl)c1OC`: the Inhibition % was determined as 3.63%. Consider `O=C(CCl)N1CCC(C(=O)N2CCCCC2)CC1`, for which the Inhibition % turned out to be 18.3%.

In the case of `O=C(O)CCc1ccc(S(=O)(=O)F)cc1`, the Inhibition % is on record as 82.3%.

As to `COC(=O)Nc1ccc(S(=O)(=O)F)cc1`, the Inhibition % turned out to be 34.7%. The result for `CC1(C)OB(c2c(Cl)cccc2Cl)OC1(C)C` reads 1.49%; that for `C=CS(=O)(=O)c1ccc(C#N)cn1`, 1.18%.

Regarding `N#CC(=Cc1cccs1)C(N)=O`, the Inhibition % is 10.8%.

As to `C=CC(=O)Nc1ccc2ccc(=O)n(C)c2c1`, the Inhibition % came out at 7.33%.

In the case of `O=S(=O)(C=Cc1ccccc1)NC1CCCn2ncnc21` (stereo not drawn), the Inhibition % was found to be 12.3%. The figure for `C=CC(=O)Nc1ccc(F)c(F)c1` is 7.82%; for `O=C1CC2(CCNCC2)N1` it is 3.72%; for `Cc1nc(S)c(C#N)c(C)c1C` it is 3.15%.

Consider `C=CC(=O)Nc1cnn(C(C)C)c1C1CC1`, for which the Inhibition % stood at 10.5%. With `O=C(CCCl)N1CCc2sccc2C1`, the Inhibition % was 33.2%. As for `N#CC(=Cc1ccc(-c2ccc(Cl)cc2Cl)o1)C(N)=O`, the Inhibition % is listed as 3.17%. On to `CNC(=O)n1ccnc1`, for which the Inhibition % is given as 75.1%.

`C=CC(=O)N(C)C1CCN(c2ncnc3ccccc23)CC1`: the Inhibition % is listed as 16.8%. The figure for `C=CC(=O)NCCCc1cnn(C)n1` is 5.99%; for `C=CC(=O)NCC1CCN(c2ccccc2)CC1` it is 3.72%; for `C=CC(=O)N[C@H]1C[C@H](c2ccccc2F)C1` it is 10.2%. The figure for `CC(=O)Nc1nn(C)cc1S(=O)(=O)F` is 14.8%. The result for `O=C(CCl)Nc1ccc(SC(F)F)cc1` reads 100%; that for `O=C(CCCl)Nc1ccccc1F`, 6.72%.

Regarding `O=C(CCl)NC(=O)c1cccc([N+](=O)[O-])c1`, the Inhibition % amounted to 31.5%. The result for `Cl.NCCN1C(=O)CSC1=O` reads 75.6%; that for `C=CC(=O)N1CCN(C(=O)c2cccc(Cl)c2)CC1`, 4.01%; that for `CC(C#N)NS(=O)(=O)c1ccc(S(=O)(=O)F)cc1` (stereo not drawn), 23.5%. For the compound `O=C(CC1SC(=O)NC1=O)Nc1ccccc1` (stereo not drawn), the Inhibition % was found to be 82.7%. The figure for `O=C1SCCN1CN1CCN(c2ccccc2F)CC1` is 3.81%. The result for `CCCc1cc(NC(=O)CCl)n(-c2ccccc2)n1` reads 31.6%. The result for `CC1CC(Sc2ccccc2F)C(=O)O1` (stereo not drawn) reads -0.183%; that for `Cc1ccc(Oc2ccccc2NC(=O)CCl)cc1`, 2.56%; that for `N#CCCN(C(=O)CCl)c1cccc(Cl)c1`, 29.3%.

As to `N#CC1CC2(CC(=O)N2)C1` (stereo not drawn), the Inhibition % was 5.93%. The figure for `CC(C)c1ccc(C(C)NC(=O)CCl)cc1` (stereo not drawn) is 6.77%; for `Sc1ccc(-c2ccco2)nn1` it is 57.3%. The figure for `Cl.O=S(=O)(F)CCC1CCCCN1` (stereo not drawn) is 1.97%; for `C=CC(=O)Nc1ccc2c(cnn2C(F)F)c1` it is 6.45%.

The values above are taken from paper PMC9574860, “Chemical Toolkit for PARK7: Potent, Selective, and High-Throughput” (Journal of Medicinal Chemistry, 2022).
